Measured values reported in PubChem BioAssay AID493208 (National Center for Advancing Translational Sciences (NCATS), 2011).
Hit rate of the full screen: of about 44,000 compounds, about 340 (0.77%) were called active. Inconclusive results (about 5%) are left out. This is one part of a sample in which actives are shown more often than they occur. Values without a mark were called inactive. Calls follow the shape of the dose curve; as a rule, active = well fitted inhibition curve with a large enough effect; inconclusive = small, poorly fitted or top-dose-only effect; inactive = flat fitted curve, though single readings scatter.

assay: Acumen qHTS Assay for Inhibitors of the mTORC1 Signaling Pathway in MEF (Tsc2-/-, p53-/-) Cells: Sytravon; details: phospho-rpS6 immunofluorescence/PI, 24 h; series mostly up to 38.3 µM; activity change, negative = inhibition: at the top concentration; also: nearly all actives have a fitted effect of over 50% in size
Description: NIH Molecular Libraries Probe Production Centers Network [MLPCN] NIH Chemical Genomics Center [NCGC] MLPCN Grant: NS059428-01 Assay Submitter (PI): Blenis, John; Hoffman, Greg; Harvard University NCGC Assay Overview: The mammalian target of rapamycin (mTOR) is an intracellular serine/threonine kinase Aberrant regulation of mTOR signaling plays a causative role in a number of human diseases, including cancer, benign tumors such as lymphangioleiomyomatosis (LAM) and Tuberous Sclerosis Complex (TSC), and metabolic diseases such as diabetes and obesity. This project aims to identify inhibitors of ribosomal protein S6 (rpS6) phosphorylation. The phosphorylation of rpS6 is a key event downstream of mTOR activation. The assay uses a phospho-specific antibody of phospho-rpS6 to detect inhibitors of mTOR activation. Mutations in the Tsc1 and Tsc2 genes are the underlying genetic lesions responsible for TSC, causing constitutive activation of the mTORC1 pathway and leading to profound effects on cell metabolism. Aberrant metabolism in cancer has recently received significant attention as a target to develop therapeutic agents in the treatment of cancer.1 As Tsc2-/- cells have lost the ability to respond to energy and growth factor deprivation, these cells are unable to properly down regulate cellular biosynthetic processes in response to metabolic stress, and are thus extremely sensitive to glucose deprivation-induced death.2 A central goal of this project is to explore the unique cell survival and metabolic properties of cells with Tsc1 or Tsc2 by screening for compounds that selectively target the Tsc2-/- MEFs by screening both Tsc2-/- and WT MEF cell lines. We hope to better understand these aspects of TSC physiology in order to exploit them for therapeutic benefit.
NCGC Acumen Assay Protocol Summary: For quantitative high throughput analysis of mTORC1 signaling, we developed a cell-based assay for immuno-fluorescence based detection of rpS6 phosphorylation on the Acumen Explorer that will be used a platform for the primary small molecule screen. Mouse embryonic fibroblasts (MEFs) are cultured in 1536-well plates using DMEM + 10% FBS. Twenty-four hrs after plating, test compounds (solubilized in DMSO) are delivered and incubated with the cells for 24 hrs at 37 degree Celsius. Following the incubation, media with compound is aspirated and the cells are fixed in 4% paraformaldehyde (PFA) containing PBS + 0.2% TX-100. Next, PFA is aspirated, cells are washed two times with PBS plus 0.2% TX-100 and the cells are blocked for 1 hr at room temperature (blocking buffer: LiCOR Blocking Buffer plus 0.2% TX-100). […] Cells are washed two times with PBS plus 0.2% TX-100, and stained with 10 uM propidium iodide (PI) for 20-25 minutes for cell number measurement (1:500 dilution of Hoescht staining is also added for IN Cell imaging). The plates are scanned on the Acumen Explorer laser scanning instrument (TTP Labtech) using the 488nm laser for simultaneous excitation of the Alexa-488 and PI. […] The normalized phospho-S6 staining is calculated as the ratio of the integrated Alexa 488 intensity divided by the integrated PI intensity for the single concentration rapamycin control (7.5 nM) and DMSO columns. […] Inhibition of the pathway is defined based on the normalized phospho-S6 intensity in rapamycin treated cells. Active cells are defined as those with a normalized phospho-S6 staining above this threshold, and each treatment is reported as the % positive cells in the well, where thresholds are defined by selecting wells with the highest and lowest signal and differentiating between the % non-active and % active populations. In addition to the pathway specific phospho-S6 endpoint, the number of PI stained cells from the Acumen is recorded as a measure of cell viability. The primary screen was performed with a MEF cell line in a defined genetic background, Tsc2-/-, p53-/- cell line stably transfected with an empty vector control (Tsc2-/- MEF).
Potency is read from the fitted curve at half-maximal effect.

Compound | activity change, negative = inhibition [%] | Potency
CCOc1ccc(NC(=O)CN(Cc2ccccc2)S(=O)(=O)c2ccc(Cl)cc2)cc1 | 3.52 | –
COc1ccc(C(F)(F)F)cc1NC(=O)c1sc2nc(-c3cccs3)ccc2c1N | – | 18.5 µM (active)
CN(C)S(=O)(=O)c1ccc(C(=O)N(Cc2cccnc2)c2nc3c(F)cc(F)cc3s2)cc1 | -8.48 | –
CCc1ccc(NC(=O)c2cc3c(=O)n(Cc4cccnc4)ccc3nc2C)cc1 | -1.59 | –
O=c1cc(-c2ccccc2)n2c(SCc3ccccc3)nnc2[nH]1 | 0.0486 | –
CCOc1ccc(C(=O)/C=C/c2cn(CC(O)CN3CCCCCC3)c3ccccc23)cc1 (stereo not drawn) | – | 14.7 µM (active)
Cc1ccc(CSc2oc(-c3cccs3)nc2S(=O)(=O)c2ccc(C)cc2)cc1 | 0 | –
CCOCCCNC(=O)c1cn(CC)c2ccc(S(=O)(=O)N3CCc4ccccc4C3)cc2c1=O | 0.725 | –
CN(C)CCN(Cc1ccccc1)S(=O)(=O)c1csc(C(N)=O)c1 | 3.82 | –
CCOc1ccc(NC(=O)c2ncoc2-c2ccco2)cc1 | 0 | –
COc1ccccc1-c1noc(CSc2nnc(-c3ccccc3)n2-c2ccc(C)c(C)c2)n1 | -10.2 | –
COc1ccc(NC(=O)c2cnc(Nc3ccc(C)c(Cl)c3)c3ccccc23)cc1OC | 0.723 | –
CCCCC(CC)CNC(=O)C1CCN(S(=O)(=O)c2cccc3nsnc23)CC1 (stereo not drawn) | 2.77 | –
COc1ccccc1NC(=O)CCC(=O)N1CC(C)Oc2ccc(C)cc21 (stereo not drawn) | -7.46 | –
O=C(Cc1ccc(Cl)cc1)Nc1ccc2nn(-c3ccc(Cl)cc3)nc2c1 | -7.33 | –
CC1=C(C(=O)OCC(C)C)C(c2ccc(OCc3ccccc3)cc2)N2C(=O)CCSC2=N1 (stereo not drawn) | -27.7 | –
CC(C)C12CN3CC(C(C)C)(CN(C1)C3c1ccc(OCc3ccccc3)cc1)C2=O (stereo not drawn) | -2.1 | –
COc1ccc(C)cc1N(CC(=O)N1CCC(C)CC1)S(=O)(=O)c1ccc(C)cc1 | 2.44 | –
Cn1nnnc1SCCNCc1ccc(Cl)c(Cl)c1 | -5.71 | –
COc1cccc(C(=O)Nc2ccc3nc4n(c(=O)c3c2)CCCCC4)c1 | -1.75 | –
Cc1nn2c(=O)cc(COC(=O)CNC(=O)c3ccc(F)cc3)nc2s1 | -6.97 | –
COc1cccc(Nc2nc3ccccc3c3nncn23)c1 | -4.37 | –
CC(=O)c1cccc(NC(=O)CSc2nc3c(c(=O)[nH]2)CCC3)c1 | 2.41 | –
COc1ccc(-c2nc(S(=O)(=O)c3ccccc3)c(N3CCCCC3)o2)cc1 | -13.1 | –

Compound | activity change, negative = inhibition [%] | Potency
Cc1ccc(-c2nc(SCc3ccc(Br)cc3)n3[nH]c(=O)cc3n2)cc1 | -2.33 | –
O=C(CCOc1ccccc1)N(Cc1cccnc1)c1nc2ccc(Cl)cc2s1 | -0.351 | –
CCOC(=O)c1ccc(NC(=O)c2nc(SCc3ccc(F)cc3)ncc2Cl)cc1 | -6.5 | –
CCc1ccc(CNC(=O)c2cc3c(=O)n(CC)c4ccccc4c3s2)cc1 | -7.38 | –
CCc1cccc(C)c1Nc1c(-c2ccc(N(C)C)cc2)nc2ncccn12 | – | 13.1 µM (active)
CCOc1ccc(CNC(=O)c2ccc(CS(=O)c3ccccc3)o2)cc1 (stereo not drawn) | 3.66 | –
CSc1oc(-c2cccs2)nc1S(=O)(=O)c1ccc(Br)cc1 | 2.88 | –
CCOc1ccc(N2CC(C)Cn3c2nc2c3c(=O)n(Cc3c(F)cccc3Cl)c(=O)n2C)cc1 (stereo not drawn) | -8.65 | –
Cc1ccc(Nc2nnc(-c3ccc(C)c(S(=O)(=O)N4CCCCC4)c3)c3ccccc23)cc1 | -1.69 | –
COc1ccc(C(=O)Nc2ccc3nc(N4CCCCC4)cc(C)c3c2)cc1OC | – | 13.1 µM (active)
Cc1nn(CC(=O)N2CCN(c3cccc(C(F)(F)F)c3)CC2)c(=O)c2cc3sccc3n12 | 1.19 | –
COc1ccc(N2C(=O)CSC23C(=O)N(Cc2cccc(F)c2)c2ccccc23)cc1Cl (stereo not drawn) | -3.26 | –
CCC(C)NC(=O)Cn1c(=O)n(-c2ccc(Cl)cc2)c(=O)c2c3c(sc21)CCCC3 (stereo not drawn) | 7.38 | –
CN1CCN(C2(CNC(=O)COc3ccc(C(C)(C)C)cc3)CCCCC2)CC1 | – | 8.26 µM (active)
Cc1ccc(NC(=O)c2nc(S(=O)(=O)Cc3cccc(C)c3)ncc2Cl)cc1 | – | 5.85 µM (active)
CC(C)(C)c1ccc(OCC(=O)N2CCC(c3nc4ccccc4s3)CC2)cc1 | -9.26 | –
COc1cccc(CNC(=O)CSc2c3c(nc4cc(Cl)ccc24)CCCC3)c1 | 3.18 | –
O=C(CSc1oc(-c2ccc(F)cc2)nc1S(=O)(=O)c1ccc(Br)cc1)NC1CCCCC1 | 4.26 | –
CCCCSc1ncnc2c1sc1nc(N3CCOCC3)c3c(c12)CCCC3 | 6.37 | –
COc1cc(C(=O)Nc2ccc(OCc3cc(=O)n4cc(C)sc4n3)cc2)cc(OC)c1OC | -6.16 | –
Oc1c(C(c2ccc(F)cc2)N2CCN(Cc3ccccc3)CC2)sc2nc(-c3ccco3)nn12 (stereo not drawn) | 0.278 | –
CCn1cc(C(=O)NCc2ccccc2)c(=O)c2cc(S(=O)(=O)N3CCCCC3)ccc21 | -7.26 | –
COc1ccc(C(=O)Nc2nonc2-c2ccc(OC)c(OC)c2)cc1Cl | -29.4 | –
CCn1c(=O)c2cc(C(=O)NCCc3ccc(Cl)cc3)sc2c2ccccc21 | 1.55 | –
